Source: ChEMBL document CHEMBL3988442, “University of Dundee, Small-Polar-MMV Screening Library” (2021)
For some of these results: Potency and affinity values are given separately.

Assays:
[1] = target: Protein translocase subunit SecA (Escherichia coli (strain K12)) (UniProt P10408); assay: Assay to Identify E. coli SecA ATPase Inhibitors; type: functional; design: scale not given: direction of the effect not stated beside the values; conditions: 30 µM
[2] = target: T1, Ubiquitin-activating enzyme e1, putative (Leishmania donovani (strain BPK282A1)) (UniProt E9BSI1); assay: Leishmania donovani Ubiquitin Activating Enzyme (LdE1); type: functional; design: scale not given: direction of the effect not stated beside the values; conditions: 30 µM
T1 sequence (whole entry): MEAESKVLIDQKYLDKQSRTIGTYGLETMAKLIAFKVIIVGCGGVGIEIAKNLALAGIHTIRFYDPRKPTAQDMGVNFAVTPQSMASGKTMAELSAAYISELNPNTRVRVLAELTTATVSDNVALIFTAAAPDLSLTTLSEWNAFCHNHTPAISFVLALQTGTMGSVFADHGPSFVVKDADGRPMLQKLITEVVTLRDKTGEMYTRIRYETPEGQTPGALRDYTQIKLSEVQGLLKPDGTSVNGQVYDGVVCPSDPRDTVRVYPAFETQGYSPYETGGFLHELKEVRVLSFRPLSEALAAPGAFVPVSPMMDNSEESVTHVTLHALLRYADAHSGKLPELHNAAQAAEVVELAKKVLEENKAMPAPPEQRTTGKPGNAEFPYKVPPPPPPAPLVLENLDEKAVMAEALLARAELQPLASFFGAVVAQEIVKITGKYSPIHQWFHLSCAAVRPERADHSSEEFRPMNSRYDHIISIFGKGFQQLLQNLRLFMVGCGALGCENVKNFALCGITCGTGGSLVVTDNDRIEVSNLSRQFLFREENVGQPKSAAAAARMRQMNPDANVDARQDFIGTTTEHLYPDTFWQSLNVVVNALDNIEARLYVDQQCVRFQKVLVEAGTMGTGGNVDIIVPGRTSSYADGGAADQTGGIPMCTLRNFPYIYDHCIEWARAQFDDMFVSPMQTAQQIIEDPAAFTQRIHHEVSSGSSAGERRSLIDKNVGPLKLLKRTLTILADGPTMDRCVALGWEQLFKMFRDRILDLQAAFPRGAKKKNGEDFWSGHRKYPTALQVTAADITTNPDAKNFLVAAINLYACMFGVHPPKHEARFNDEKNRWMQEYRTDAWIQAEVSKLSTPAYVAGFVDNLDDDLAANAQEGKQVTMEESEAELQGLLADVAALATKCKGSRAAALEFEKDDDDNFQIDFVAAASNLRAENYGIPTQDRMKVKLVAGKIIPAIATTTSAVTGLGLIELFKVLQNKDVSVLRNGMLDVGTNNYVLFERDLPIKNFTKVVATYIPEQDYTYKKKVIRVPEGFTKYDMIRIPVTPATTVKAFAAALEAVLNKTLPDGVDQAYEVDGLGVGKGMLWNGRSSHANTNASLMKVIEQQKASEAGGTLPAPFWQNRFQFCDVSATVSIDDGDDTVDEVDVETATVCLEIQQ

[3] = target: T2, Aspartate--tRNA(Asp/Asn) ligase (Mycobacterium tuberculosis (strain ATCC 25618 / H37Rv)) (UniProt P9WFW3); assay: Assay for Asp RNA synthetase-1 from Mycobacterium tuberculosis; type: functional; design: scale not given: direction of the effect not stated beside the values; conditions: 30 µM; also: in the data most compounds retested in dose-response had high values
T2 sequence (whole entry): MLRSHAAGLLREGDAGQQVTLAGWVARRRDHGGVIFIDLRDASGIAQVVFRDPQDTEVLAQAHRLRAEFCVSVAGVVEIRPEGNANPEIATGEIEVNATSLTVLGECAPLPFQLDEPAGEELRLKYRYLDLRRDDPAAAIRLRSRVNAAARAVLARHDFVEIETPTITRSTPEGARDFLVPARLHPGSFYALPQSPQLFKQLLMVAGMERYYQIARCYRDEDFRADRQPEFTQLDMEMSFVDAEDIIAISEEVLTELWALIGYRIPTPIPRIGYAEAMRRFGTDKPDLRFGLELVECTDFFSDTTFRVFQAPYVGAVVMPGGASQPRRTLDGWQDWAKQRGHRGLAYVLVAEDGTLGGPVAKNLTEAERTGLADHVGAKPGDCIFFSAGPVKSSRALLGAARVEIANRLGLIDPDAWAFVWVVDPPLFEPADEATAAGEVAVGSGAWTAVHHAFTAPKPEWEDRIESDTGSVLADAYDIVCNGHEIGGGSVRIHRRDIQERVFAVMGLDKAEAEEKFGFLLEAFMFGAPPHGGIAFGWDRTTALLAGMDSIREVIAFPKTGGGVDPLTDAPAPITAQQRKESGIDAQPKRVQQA

[4] = target: AMP-activated protein kinase, AMPK (Homo sapiens) (UniProt P54646+O43741+P54619+Q9UGJ0+Q9Y478+Q13131+Q9UGI9); assay: AMP-dependent Kinase enzyme assay. An in vitro enzyme assay that detects ADP turnover that is directly proportional to AMPK activity. This uses naive AMPK that is activated during the assay with MK-8722; type: functional; design: scale not given: direction of the effect not stated beside the values; conditions: 30 µM
[5] = target: Sialic acid-binding Ig-like lectin 9 (Homo sapiens) (UniProt Q9Y336); assay: Hs-Siglec9 ALPHAscreen SOP 20170721; design: scale not given: direction of the effect not stated beside the values; conditions: 10 µM
Sequence of Sialic acid-binding Ig-like lectin 9 (Homo sapiens) (Q9Y336 whole entry): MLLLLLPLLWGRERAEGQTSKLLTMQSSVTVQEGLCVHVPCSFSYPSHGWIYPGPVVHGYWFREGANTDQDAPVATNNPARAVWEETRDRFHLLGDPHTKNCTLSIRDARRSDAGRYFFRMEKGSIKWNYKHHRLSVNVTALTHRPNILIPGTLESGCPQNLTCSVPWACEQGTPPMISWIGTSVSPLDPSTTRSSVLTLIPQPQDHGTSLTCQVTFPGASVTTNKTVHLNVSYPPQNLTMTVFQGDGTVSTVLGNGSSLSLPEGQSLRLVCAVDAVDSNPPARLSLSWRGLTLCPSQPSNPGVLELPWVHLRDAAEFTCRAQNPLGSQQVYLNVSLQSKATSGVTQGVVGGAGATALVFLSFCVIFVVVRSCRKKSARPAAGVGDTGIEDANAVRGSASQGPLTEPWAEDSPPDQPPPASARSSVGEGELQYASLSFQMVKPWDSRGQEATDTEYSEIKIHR

[6] = test system: Trypanosoma cruzi; assay: Trypanosoma cruzi phosphomannomutase and mannose-1-phosphate guanylyltransferase assay; type: functional; design: scale not given: direction of the effect not stated beside the values; conditions: 10 µM
[7] = target: T3, Arginase-2, mitochondrial (Homo sapiens) (UniProt P78540); assay: in vitro enzyme assay to detect the production of urea directly proportional to the activity of Arginase II; type: functional; design: scale not given: in the data most compounds retested in dose-response had high values; conditions: 33.3 µM
T3 sequence (whole entry): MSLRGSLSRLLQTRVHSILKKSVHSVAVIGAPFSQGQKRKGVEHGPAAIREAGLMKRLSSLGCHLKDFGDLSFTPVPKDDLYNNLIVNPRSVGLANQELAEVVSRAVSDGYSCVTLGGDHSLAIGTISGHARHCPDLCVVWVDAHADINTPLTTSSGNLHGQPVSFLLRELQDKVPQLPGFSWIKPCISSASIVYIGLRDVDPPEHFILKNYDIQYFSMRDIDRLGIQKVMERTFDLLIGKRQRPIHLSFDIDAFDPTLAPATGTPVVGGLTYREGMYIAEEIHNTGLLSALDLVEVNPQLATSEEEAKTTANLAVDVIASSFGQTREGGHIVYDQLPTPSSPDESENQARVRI

[8] = target: T4, Proteasome subunit beta (Trypanosoma cruzi) (UniProt O96673); assay: Trypanosoma cruzi proteasome chymotrypsin-like activity (TcProtChymo) assay.; type: functional; design: scale not given: in the data most compounds retested in dose-response had high values; conditions: 9.37 µM
T4 sequence (whole entry): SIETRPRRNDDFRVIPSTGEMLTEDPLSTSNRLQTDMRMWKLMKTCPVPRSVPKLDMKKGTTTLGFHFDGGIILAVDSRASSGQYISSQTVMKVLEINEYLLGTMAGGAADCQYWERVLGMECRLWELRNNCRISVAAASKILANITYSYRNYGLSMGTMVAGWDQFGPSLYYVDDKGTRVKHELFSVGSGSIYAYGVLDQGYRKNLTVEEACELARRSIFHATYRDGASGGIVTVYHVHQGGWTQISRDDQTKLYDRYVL

[9] = species on record: Homo sapiens; assay: To identify inhibition of the IFN signalling (Jak-Stat) pathway via expression of an eGFP reporter gene under the control of an IFN-stimulated response element (ISRE) containing MxA promoter.; type: functional; design: scale not given: direction of the effect not stated beside the values; conditions: 30 µM
[10] = target: Shiga toxin 2 (Escherichia coli O157:H7) (UniProt P09385+P09386); assay: E. coli 0.157:H7 Shiga Toxin SOP - stx2 screening assay; type: functional; design: scale not given: direction of the effect not stated beside the values; conditions: 30 µM
[11] = target: T5, Tyrosyl-tRNA synthetase, putative (Trypanosoma cruzi (strain CL Brener)) (UniProt Q4DSP6); assay: Trypanosoma cruzi tyrosyl tRNA synthetase (TcYRS) _High Tyrosine SOP; type: functional; design: scale not given: in the data most compounds retested in dose-response had high values; conditions: 30 µM
T5 sequence (whole entry): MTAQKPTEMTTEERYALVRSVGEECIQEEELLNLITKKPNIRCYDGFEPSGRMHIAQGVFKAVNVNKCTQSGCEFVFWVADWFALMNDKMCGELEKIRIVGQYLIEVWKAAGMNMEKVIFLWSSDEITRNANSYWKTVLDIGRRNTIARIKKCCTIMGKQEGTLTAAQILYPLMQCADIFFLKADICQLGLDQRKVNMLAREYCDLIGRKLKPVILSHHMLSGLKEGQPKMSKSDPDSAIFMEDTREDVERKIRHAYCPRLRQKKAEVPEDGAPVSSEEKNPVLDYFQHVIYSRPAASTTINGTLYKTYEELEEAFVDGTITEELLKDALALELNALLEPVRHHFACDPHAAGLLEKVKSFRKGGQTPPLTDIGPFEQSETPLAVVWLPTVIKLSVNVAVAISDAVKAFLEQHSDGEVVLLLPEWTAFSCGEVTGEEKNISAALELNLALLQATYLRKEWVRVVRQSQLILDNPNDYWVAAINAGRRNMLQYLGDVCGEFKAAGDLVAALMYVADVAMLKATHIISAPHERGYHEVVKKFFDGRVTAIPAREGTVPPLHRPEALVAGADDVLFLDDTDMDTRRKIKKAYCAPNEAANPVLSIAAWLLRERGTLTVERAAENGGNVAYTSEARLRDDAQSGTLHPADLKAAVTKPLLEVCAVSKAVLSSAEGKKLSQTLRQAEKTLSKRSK

[12] = target: T5, Tyrosyl-tRNA synthetase, putative (Trypanosoma cruzi (strain CL Brener)); assay: Trypanosoma cruzi tyrosyl tRNA synthetase (TcYRS) SOP; type: functional; design: scale not given: direction of the effect not stated beside the values; conditions: 30 µM
[13] = target: Chromo domain-containing protein 1 (Saccharomyces cerevisiae (strain ATCC 204508 / S288c) (Baker's yeast)) (UniProt P32657); assay: ScCHD-1 Enzyme Inhibition Assay; type: functional; design: scale not given: in the data most compounds retested in dose-response had high values; conditions: 30 µM
Sequence of Chromo domain-containing protein 1 (Saccharomyces cerevisiae (strain ATCC 204508 / S288c) (Baker's yeast)) (P32657 whole entry, the tested form may be a part): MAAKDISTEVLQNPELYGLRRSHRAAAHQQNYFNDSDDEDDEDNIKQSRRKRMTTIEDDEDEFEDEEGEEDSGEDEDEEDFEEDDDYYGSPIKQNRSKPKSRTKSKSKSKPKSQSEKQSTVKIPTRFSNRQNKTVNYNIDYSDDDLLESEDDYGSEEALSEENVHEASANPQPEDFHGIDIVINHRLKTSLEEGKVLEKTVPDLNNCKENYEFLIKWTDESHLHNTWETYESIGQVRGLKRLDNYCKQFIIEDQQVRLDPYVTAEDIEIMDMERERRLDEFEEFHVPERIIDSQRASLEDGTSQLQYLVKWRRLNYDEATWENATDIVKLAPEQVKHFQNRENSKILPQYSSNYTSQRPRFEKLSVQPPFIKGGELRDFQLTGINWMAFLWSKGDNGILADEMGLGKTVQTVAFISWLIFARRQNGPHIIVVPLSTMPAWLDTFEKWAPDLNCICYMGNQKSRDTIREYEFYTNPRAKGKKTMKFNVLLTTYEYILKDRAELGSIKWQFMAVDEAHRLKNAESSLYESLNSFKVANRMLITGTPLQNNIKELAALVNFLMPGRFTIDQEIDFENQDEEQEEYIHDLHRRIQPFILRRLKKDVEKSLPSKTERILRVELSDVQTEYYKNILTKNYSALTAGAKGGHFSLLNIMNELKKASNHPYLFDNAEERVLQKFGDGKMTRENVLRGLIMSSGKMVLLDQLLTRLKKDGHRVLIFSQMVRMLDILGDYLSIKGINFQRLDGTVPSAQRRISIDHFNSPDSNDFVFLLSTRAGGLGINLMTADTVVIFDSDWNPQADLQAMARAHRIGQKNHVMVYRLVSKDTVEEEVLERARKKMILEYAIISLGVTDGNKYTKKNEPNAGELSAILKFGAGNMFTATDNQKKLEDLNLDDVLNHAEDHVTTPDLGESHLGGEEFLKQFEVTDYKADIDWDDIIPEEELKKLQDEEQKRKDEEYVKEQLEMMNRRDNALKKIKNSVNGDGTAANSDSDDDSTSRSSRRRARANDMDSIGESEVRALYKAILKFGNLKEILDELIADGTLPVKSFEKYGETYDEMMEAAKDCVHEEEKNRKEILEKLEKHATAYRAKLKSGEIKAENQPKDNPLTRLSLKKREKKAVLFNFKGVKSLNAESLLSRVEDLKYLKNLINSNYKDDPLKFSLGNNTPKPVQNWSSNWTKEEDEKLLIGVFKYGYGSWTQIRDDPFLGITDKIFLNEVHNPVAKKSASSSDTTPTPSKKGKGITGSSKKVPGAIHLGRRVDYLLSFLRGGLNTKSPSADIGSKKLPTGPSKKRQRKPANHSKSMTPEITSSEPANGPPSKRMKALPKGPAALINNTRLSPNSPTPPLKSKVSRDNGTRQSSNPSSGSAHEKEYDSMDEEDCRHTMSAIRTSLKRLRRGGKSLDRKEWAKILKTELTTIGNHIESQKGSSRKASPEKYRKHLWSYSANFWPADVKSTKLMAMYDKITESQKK

[14] = target: T6, Methionyl-tRNA synthetase, putative (Leishmania donovani (strain BPK282A1)) (UniProt E9BF75); assay: Leishmania donovani Methionine tRNA synthetase (LdMetRS):v7. Dose response assay; type: functional; design: conc 80 nM, time 150 minutes
T6 sequence (whole entry): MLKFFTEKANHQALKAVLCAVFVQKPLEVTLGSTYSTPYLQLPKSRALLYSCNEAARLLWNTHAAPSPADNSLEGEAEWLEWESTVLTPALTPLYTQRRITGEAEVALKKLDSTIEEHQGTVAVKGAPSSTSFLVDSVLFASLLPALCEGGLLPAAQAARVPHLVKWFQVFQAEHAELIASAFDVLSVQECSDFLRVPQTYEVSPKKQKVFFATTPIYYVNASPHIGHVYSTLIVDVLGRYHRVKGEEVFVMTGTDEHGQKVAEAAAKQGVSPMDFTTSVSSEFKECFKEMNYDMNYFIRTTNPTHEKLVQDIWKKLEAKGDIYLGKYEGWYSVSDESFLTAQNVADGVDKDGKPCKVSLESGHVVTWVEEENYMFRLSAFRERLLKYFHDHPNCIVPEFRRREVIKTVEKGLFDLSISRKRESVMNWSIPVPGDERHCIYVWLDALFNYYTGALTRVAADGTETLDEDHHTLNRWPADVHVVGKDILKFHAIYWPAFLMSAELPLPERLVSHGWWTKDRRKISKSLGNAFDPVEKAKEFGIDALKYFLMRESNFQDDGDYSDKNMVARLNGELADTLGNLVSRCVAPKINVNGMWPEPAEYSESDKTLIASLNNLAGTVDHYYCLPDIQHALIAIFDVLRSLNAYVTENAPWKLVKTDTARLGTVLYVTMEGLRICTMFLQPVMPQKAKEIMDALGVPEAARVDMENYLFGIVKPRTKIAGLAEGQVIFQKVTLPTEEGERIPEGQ

Sequence of Protein translocase subunit SecA (Escherichia coli (strain K12)) (P10408 whole entry): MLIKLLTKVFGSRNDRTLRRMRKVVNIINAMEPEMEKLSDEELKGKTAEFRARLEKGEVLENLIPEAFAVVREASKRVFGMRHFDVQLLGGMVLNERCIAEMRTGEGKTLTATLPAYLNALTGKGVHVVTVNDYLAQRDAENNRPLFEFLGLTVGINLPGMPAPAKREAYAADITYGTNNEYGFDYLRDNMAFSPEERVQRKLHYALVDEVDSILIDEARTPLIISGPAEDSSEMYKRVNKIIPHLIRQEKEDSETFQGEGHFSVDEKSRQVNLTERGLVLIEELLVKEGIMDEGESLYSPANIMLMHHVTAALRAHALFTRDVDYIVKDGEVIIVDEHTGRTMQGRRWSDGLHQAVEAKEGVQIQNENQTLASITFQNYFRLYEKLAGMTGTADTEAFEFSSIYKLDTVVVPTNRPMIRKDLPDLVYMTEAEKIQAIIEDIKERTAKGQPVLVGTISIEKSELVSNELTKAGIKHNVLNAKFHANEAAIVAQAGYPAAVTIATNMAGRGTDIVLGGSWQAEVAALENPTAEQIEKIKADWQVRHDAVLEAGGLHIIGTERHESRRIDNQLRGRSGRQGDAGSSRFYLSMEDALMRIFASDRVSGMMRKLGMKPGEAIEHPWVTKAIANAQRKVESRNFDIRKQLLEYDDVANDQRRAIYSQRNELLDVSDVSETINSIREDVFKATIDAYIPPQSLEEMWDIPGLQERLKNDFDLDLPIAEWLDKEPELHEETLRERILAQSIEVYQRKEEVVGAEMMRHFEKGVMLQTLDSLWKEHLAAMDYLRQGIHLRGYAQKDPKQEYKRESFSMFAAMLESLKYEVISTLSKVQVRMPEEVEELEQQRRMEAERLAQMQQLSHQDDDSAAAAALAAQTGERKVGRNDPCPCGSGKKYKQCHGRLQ

O=C(Nc1cccnc1)[C@H]1COC[C@H]2CN(C3CCCC3)C[C@H]21
Percent Effect [1]: -5.23% | Percent Effect [2]: 8.11% | Percent Effect [3]: 5.33% | Percent Effect [4]: 1.79% | Percent Effect [5]: 1.44% | Percent Effect [6]: 2.15% | Percent Effect [7]: 3.33% | Percent Effect [8]: 10.2% | Percent Effect [9]: -5.51% | Percent Effect [10]: -10.3% | Percent Effect [11]: 4.95% | Percent Effect [12]: 11% | Percent Effect [13]: -4.54%

Clc1ccccc1Nc1ncnc(-n2cccc2)n1
PXC50 ([14]; MAX_EFFECT 8.148148148): < 4

FC(F)(F)c1cc(-c2cccs2)nc(N2CCN3CCCC3C2)n1 (stereo not drawn)
PXC50 ([14]; MAX_EFFECT 13.05483029): < 4 | PXC50 ([14]; MAX_EFFECT 13.8381201): < 4

COc1cccc(CC(C)NC(=O)NCc2ccn(C)c2)c1 (stereo not drawn)
PXC50 ([14]; MAX_EFFECT 39.40455342): < 4 | PXC50 ([14]; MAX_EFFECT 41.30434783): < 4 | PXC50 ([14]; MAX_EFFECT 46.2585034): < 4

COc1ccc2c(ccn2CCN)c1
Percent Effect [1]: -4.08% | Percent Effect [2]: -49.3% | Percent Effect [3]: -3.77% | Percent Effect [4]: -2.79% | Percent Effect [5]: 5.94% | Percent Effect [6]: -0.982% | Percent Effect [7]: 0.176% | Percent Effect [8]: 6.65% | Percent Effect [9]: 19% | Percent Effect [10]: -17.9% | Percent Effect [11]: 7.41% | Percent Effect [12]: 10.3% | Percent Effect [13]: -4.41%

CCN(CCc1ccccc1)Cn1nc(C)c2c(C)onc2c1=O
Percent Effect [1]: -5.66% | Percent Effect [2]: -8.11% | Percent Effect [3]: 5.17% | Percent Effect [4]: -13.6% | Percent Effect [5]: 25.2% | Percent Effect [6]: 3.68% | Percent Effect [7]: -3.21% | Percent Effect [8]: 7.75% | Percent Effect [9]: 5.78% | Percent Effect [10]: 16% | Percent Effect [11]: 9.36% | Percent Effect [12]: 23.5% | Percent Effect [13]: -14.1%

Cc1nc(NCC2CC2)nc2c1COCC21CCN(C)C1 (stereo not drawn)
Percent Effect [1]: -1.26% | Percent Effect [2]: 18.7% | Percent Effect [3]: -1.49% | Percent Effect [4]: 0.667% | Percent Effect [5]: -4.41% | Percent Effect [6]: 2.17% | Percent Effect [7]: 46.4% | Percent Effect [8]: 19.1% | Percent Effect [9]: 2.6% | Percent Effect [10]: 2.88% | Percent Effect [11]: 4.25% | Percent Effect [12]: 16.7% | Percent Effect [13]: -6.2%
